{"source": "paper PMC8136818", "about": "“Evolving origin-of-transfer sequences on staphylococcal conjugative and mobilizable plasmids—who’s mimicking whom?”", "binders": {"B1": {"name": "ossA45-2 (dsDNA)", "DNA 1": "AATGTGGGGTCACTTT", "DNA 2": "AAAGTGACCCCACATT"}, "B2": {"name": "OT45.11 (dsDNA)", "DNA 1": "TATGGGGTCATATTTCCCTTATGCTCTTAC", "DNA 2": "GTAAGAGCATAAGGGAAATATGACCCCATA"}, "B3": {"name": "OT45.4 (dsDNA)", "DNA 1": "TTTATTGTGGGGTCACTTTAAATTCTTTAA", "DNA 2": "TTAAAGAATTTAAAGTGACCCCACAATAAA"}, "B4": {"name": "ossBUNa (dsDNA)", "DNA 1": "AAAATGGGTACATATT", "DNA 2": "AATATGTACCCATTTT"}, "B5": {"name": "ossA45 (dsDNA)", "DNA 1": "ATTGTGGGGTCACTTT", "DNA 2": "AAAGTGACCCCACAAT"}, "B6": {"name": "ossB408 (dsDNA)", "DNA 1": "TAATAGGTGGCAAATT", "DNA 2": "AATTTGCCACCTATTA"}, "B7": {"name": "ossAUNa (dsDNA)", "DNA 1": "GTGACCCCCATAAGAT", "DNA 2": "ATCTTATGGGGGTCAC"}, "B8": {"name": "ossA45-4 (dsDNA)", "DNA 1": "ATTCTGGGGTCACTTT", "DNA 2": "AAAGTGACCCCAGAAT"}, "B9": {"name": "ossA45-3 (dsDNA)", "DNA 1": "ATAGTGGGGTCACTTT", "DNA 2": "AAAGTGACCCCACTAT"}, "B10": {"name": "OT45.5 (dsDNA)", "DNA 1": "GGTCACTTTAAATTCTTTAAAACCCTTGAA", "DNA 2": "TTCAAGGGTTTTAAAGAATTTAAAGTGACC"}, "B11": {"name": "OT45.3 (dsDNA)", "DNA 1": "GACACTATAGTTTATTGTGGGGTCACTTTA", "DNA 2": "TAAAGTGACCCCACAATAAACTATAGTGTC"}, "B12": {"name": "OT45.10 (dsDNA)", "DNA 1": "CCCCATAAAATATGGGGTCATATTTCCCTT", "DNA 2": "AAGGGAAATATGACCCCATATTTTATGGGG"}, "B13": {"name": "OT45.9 (dsDNA)", "DNA 1": "TTGCCAGCCACCCCATAAAATATGGGGTCA", "DNA 2": "TGACCCCATATTTTATGGGGTGGCTGGCAA"}, "B14": {"name": "ossA45 C11G (dsDNA)", "DNA 1": "ATTGTGGGGTGACTTT", "DNA 2": "AAAGTCACCCCACAAT"}, "B15": {"name": "ossA45-5 (dsDNA)", "DNA 1": "ATTGAGGGGTCACTTT", "DNA 2": "AAAGTGACCCCTCAAT"}, "B16": {"name": "ossA45-9 (dsDNA)", "DNA 1": "ATTGTGGGCTCACTTT", "DNA 2": "AAAGTGAGCCCACAAT"}, "B17": {"name": "ossA45-10 (dsDNA)", "DNA 1": "ATTGTGGGGACACTTT", "DNA 2": "AAAGTGTCCCCACAAT"}, "B18": {"name": "ossB45 (dsDNA)", "DNA 1": "AATATGGGGTCATATT", "DNA 2": "AATATGACCCCATATT"}, "B19": {"name": "ossA45-12 (dsDNA)", "DNA 1": "ATTGTGGGGTCTCTTT", "DNA 2": "AAAGAGACCCCACAAT"}, "B20": {"name": "ossA45-1 (dsDNA)", "DNA 1": "TTTGTGGGGTCACTTT", "DNA 2": "AAAGTGACCCCACAAA"}}}
{"biological_target": "T1, SmpO45 (Staphylococcus aureus plasmid pWBG745, UniProt UPI0001BEA8D3 1-84)", "T1 sequence": "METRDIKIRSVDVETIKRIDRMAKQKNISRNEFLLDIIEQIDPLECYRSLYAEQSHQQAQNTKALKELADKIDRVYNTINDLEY", "experiment": "SPR (ReDCaT); 300 mM NaCl; 10 mM HEPES, 3 mM EDTA, 0.05% Tween 20, NaCl 150 mM (SmpO49 screens), 300 mM (SmpO45, SmpO408, SmpOUNa screens) or 250 mM (Table S4); pH and temperature not stated; protein 1 uM; high values mean tight binding", "settings": "protein: recombinant; tags: His6-TEV, cleaved; chain copies: 4", "procedure,_shortened": "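The running buffer was 10 mM HEPES, 300 mM NaCl, 3 mM EDTA, 0.05% Tween 20, and protein at 1 μM was injected at 30 μl/min for 60 s contact and 60 s dissociation. The protein had been expressed in E. coli BL21(DE3)pLysS, cleaved of its tag, and purified by nickel-affinity and size-exclusion chromatography. OriT oligonucleotides were captured at 1 μM on Fc2 of a Biacore T200 SA chip by reusable DNA capture, and a linker was captured on Fc1. Values are DNA binding expressed as %Rmax.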", "units": {"binding signal": "%Rmax"}}
{"binder": "B1", "binding signal": "32.56 ± 0.0519"}
{"binder": "B2", "binding signal": "21.2 ± 1.26"}
{"binder": "B3", "binding signal": "29.4 ± 1.33"}
{"binder": "B5", "binding signal": "36.5 ± 3.64"}
{"binder": "B8", "binding signal": "33.4 ± 0.753"}
{"binder": "B9", "binding signal": "31.73 ± 0.268"}
{"binder": "B10", "binding signal": "17.8 ± 1.2"}
{"binder": "B11", "binding signal": "29.5 ± 1.43"}
{"binder": "B12", "binding signal": "31.8 ± 2.19"}
{"binder": "B13", "binding signal": "0.769 ± 0.108"}
{"binder": "B14", "binding signal": "0.641 ± 0.0361"}
{"binder": "B15", "binding signal": "13.5 ± 0.663"}
{"binder": "B16", "binding signal": "0.616 ± 0.0355"}
{"binder": "B17", "binding signal": "6.42 ± 0.416"}
{"binder": "B19", "binding signal": "7.81 ± 0.57"}
{"binder": "B20", "binding signal": "42.58 ± 0.128"}
{"biological_target": "T1, SmpO45", "experiment": "SPR (ReDCaT); 250 mM NaCl; 10 mM HEPES, 3 mM EDTA, 0.05% Tween 20, NaCl 150 mM (SmpO49 screens), 300 mM (SmpO45, SmpO408, SmpOUNa screens) or 250 mM (Table S4); pH and temperature not stated; protein 1 uM; high values mean tight binding", "settings": "protein: recombinant; tags: His6-TEV, cleaved; chain copies: 4", "units": {"binding signal": "%Rmax"}}
{"binder": "B4", "binding signal": 0.8}
{"binder": "B5", "binding signal": 37.5}
{"binder": "B6", "binding signal": 0.4}
{"binder": "B7", "binding signal": 1.6}
{"binder": "B18", "binding signal": 21.6}
{"biological_target": "T2, SmpOSep (Staphylococcus epidermidis VCU120)", "T2 chain": "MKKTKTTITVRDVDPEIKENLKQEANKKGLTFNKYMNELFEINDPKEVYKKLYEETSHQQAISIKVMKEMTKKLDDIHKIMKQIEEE", "experiment": "SPR (ReDCaT); 250 mM NaCl; 10 mM HEPES, 3 mM EDTA, 0.05% Tween 20, NaCl 150 mM (SmpO49 screens), 300 mM (SmpO45, SmpO408, SmpOUNa screens) or 250 mM (Table S4); pH and temperature not stated; protein 1 uM; high values mean tight binding", "settings": "protein: recombinant; tags: His6-TEV, cleaved; chain copies: 4", "units": {"binding signal": "%Rmax"}}
{"binder": "B4", "binding signal": 1.5}
{"binder": "B5", "binding signal": 2.9}
{"binder": "B18", "binding signal": 0.5}
{"biological_target": "T3, SmpOUNa (plasmid pC02)", "T3 chain": "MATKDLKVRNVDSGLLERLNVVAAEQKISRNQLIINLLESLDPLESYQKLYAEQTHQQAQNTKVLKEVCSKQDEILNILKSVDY", "experiment": "SPR (ReDCaT); 250 mM NaCl; 10 mM HEPES, 3 mM EDTA, 0.05% Tween 20, NaCl 150 mM (SmpO49 screens), 300 mM (SmpO45, SmpO408, SmpOUNa screens) or 250 mM (Table S4); pH and temperature not stated; protein 1 uM; high values mean tight binding", "settings": "protein: recombinant; tags: His6-TEV, cleaved; chain copies: 4", "units": {"binding signal": "%Rmax"}}
{"binder": "B5", "binding signal": 7.1}
{"binder": "B7", "binding signal": 12.4}
{"binder": "B18", "binding signal": 1.4}
{"biological_target": "T4, SmpO408 (Staphylococcus aureus M0408)", "T4 chain": "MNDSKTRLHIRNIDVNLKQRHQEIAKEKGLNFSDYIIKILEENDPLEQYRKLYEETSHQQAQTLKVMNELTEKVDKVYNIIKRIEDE", "experiment": "SPR (ReDCaT); 250 mM NaCl; 10 mM HEPES, 3 mM EDTA, 0.05% Tween 20, NaCl 150 mM (SmpO49 screens), 300 mM (SmpO45, SmpO408, SmpOUNa screens) or 250 mM (Table S4); pH and temperature not stated; protein 1 uM; high values mean tight binding", "settings": "protein: recombinant; tags: His6-TEV, cleaved; chain copies: 4", "units": {"binding signal": "%Rmax"}}
{"binder": "B5", "binding signal": 10.7}
{"binder": "B6", "binding signal": 34.2}
{"binder": "B7", "binding signal": 2.9}
{"binder": "B18", "binding signal": 0.9}
{"biological_target": "T5, SmpO49-F7K (Staphylococcus aureus plasmid pWBG749, UniProt UPI0001BEA96A 1-84, F7K)", "T5 sequence": "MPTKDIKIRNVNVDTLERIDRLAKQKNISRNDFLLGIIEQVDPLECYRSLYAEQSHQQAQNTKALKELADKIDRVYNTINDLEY", "experiment": "SPR (ReDCaT); 250 mM NaCl; 10 mM HEPES, 3 mM EDTA, 0.05% Tween 20, NaCl 150 mM (SmpO49 screens), 300 mM (SmpO45, SmpO408, SmpOUNa screens) or 250 mM (Table S4); pH and temperature not stated; protein 1 uM; high values mean tight binding", "settings": "protein: recombinant; tags: His6-TEV, cleaved; chain copies: 4", "units": {"binding signal": "%Rmax"}}
{"binder": "B5", "binding signal": 31.3}
{"binder": "B7", "binding signal": 3.5}
{"binder": "B18", "binding signal": 26.1}
